Assay results reported in ChEMBL document CHEMBL3988442, “University of Dundee, Small-Polar-MMV Screening Library” (2021).

Biological target: AMP-activated protein kinase, AMPK (Homo sapiens) (UniProt P54646+O43741+P54619+Q9UGJ0+Q9Y478+Q13131+Q9UGI9)
Test: AMP-dependent Kinase enzyme assay. An in vitro enzyme assay that detects ADP turnover that is directly proportional to AMPK activity. This uses naive AMPK that is activated during the assay with MK-8722
Assay type: functional
Set-up: scale not given: direction of the effect not stated beside the values
Details: 30 µM

Row | Structure (SMILES) | Percent Effect [%]
1 | CCc1nnc2n1CCN(C(=O)C(C)Oc1cccc(C#N)c1)C2 (stereo not given) | 5.56
2 | COCCC1CCCCN1C(=O)c1coc(COc2ccccc2F)n1 (stereo not given) | 12.2
3 | COCCOc1cccc(CNCc2ccc(-n3cncn3)nc2)c1 | 3.28
4 | CC(C)(C)c1nc(CC(=O)NCCC(=O)Nc2ccncc2)cs1 | -4.57
5 | Cc1ccc(CN(CCN(C)C)Cc2c(C)nc3sccn23)o1 | 14.3
6 | O=C1CCC(C(=O)N2CCC(Cn3cc(C4CCCC4)nn3)CC2)=NN1 | -8.82
7 | CCN(Cc1ccoc1)C(=O)Nc1ccccc1CN1CCOCC1 | 4.22
8 | Cc1c(NC(=O)NC(C)CCO)cccc1OC1CCCC1 (stereo not given) | -7.69
9 | OC(CNCCc1nnc2ccccn12)c1ccc2c(c1)OCO2 (stereo not given) | 17.2
10 | CC(C)OCCN1CCC(Nc2ncc(Br)cn2)CC1 | 10.5
11 | O=C1CCC2(CCOC2)CN1Cc1nncn1CCc1ccccc1 (stereo not given) | 14.2
12 | Cc1nc2c(c(NCC(=O)NC(C)C)n1)Cc1ccccc1OC2 | 5.96
13 | CC(C)Cc1cc(CNC(=O)c2ccccc2C2CCNC2)no1 (stereo not given) | 3.3
14 | Cc1nccn1CCCN1CCCC(c2nccn2C)C1 (stereo not given) | -14.7
15 | Cc1nccn1CCCN1CCCC(c2nccn2CC2CCC2)C1 (stereo not given) | 1.25
16 | COc1ccc(-n2cccn2)c(CN2CCOCC(CN(C)C)C2)c1 (stereo not given) | 1.67
17 | CCN(CC(=O)NC(C)C)C(=O)c1csc(Cc2ccccc2)n1 | -2.97
18 | Cc1n[nH]c(C)c1CCc1n[nH]c(=O)n1Cc1cccs1 | -7.17
19 | COCCN(C)C(=O)NCCc1coc(-c2ccc(C)cc2)n1 | -3.83
20 | Cc1nc(NC(=O)c2c3c(nn2C2CCS(=O)(=O)C2)CCC3)sc1C (stereo not given) | -4
